sEH activator – soluble epoxide hydrolase activators, primary screen, biochemical, human sEH. Bifunctional epoxide hydrolase 2 (Homo sapiens), P34913. activation, % at 2 µM. purified human sEH enzymatic activity, activator screen. hit rate 0.04% among 91,000; in the data active means activation above about 37%
Target sequence (P34913 whole entry, looked up): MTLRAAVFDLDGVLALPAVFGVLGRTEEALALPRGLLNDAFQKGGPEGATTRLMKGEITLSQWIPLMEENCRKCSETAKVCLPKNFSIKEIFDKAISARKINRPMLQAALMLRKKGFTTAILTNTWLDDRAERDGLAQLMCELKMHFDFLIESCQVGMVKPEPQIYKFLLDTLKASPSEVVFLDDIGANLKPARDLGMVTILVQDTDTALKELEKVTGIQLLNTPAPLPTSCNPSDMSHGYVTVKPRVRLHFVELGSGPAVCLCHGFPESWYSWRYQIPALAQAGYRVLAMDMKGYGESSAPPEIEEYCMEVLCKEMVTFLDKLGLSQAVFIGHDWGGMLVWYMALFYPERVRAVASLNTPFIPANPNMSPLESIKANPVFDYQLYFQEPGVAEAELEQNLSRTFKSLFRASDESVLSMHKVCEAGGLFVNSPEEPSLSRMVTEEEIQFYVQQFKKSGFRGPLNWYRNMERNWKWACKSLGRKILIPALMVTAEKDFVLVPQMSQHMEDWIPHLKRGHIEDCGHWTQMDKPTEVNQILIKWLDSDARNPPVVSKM
IL1B NFkB inh – inhibitors of IL-1B driven NFkB p65 nuclear import, primary screen, imaging, HUVEC, IL-1B stimulus, high-content imaging. HUVEC IL-1B NFkB p65 nuclear translocation imaging. inhibition, % at 2 µM. hit rate 0.43% among 94,000. AID 796, 2007;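 active means inhibition above about 30% together with a positive call from visual inspection of the well image, limit read from the data; inconclusive means inhibition above a set limit but visual check negative; inactive means inhibition not above a set limit, visual check negative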;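 further: nuclear over cytoplasmic p65 intensity ratio measured by imaging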
Cav32 inh – Cav3.2 calcium influx blockers – cell-based, Fluo-4 calcium fluorescence, FDSS, MLSMR library, primary screen; Voltage-dependent T-type calcium channel subunit alpha-1H (Homo sapiens), O95180; hit rate 4% among 100,000; Cav3.2-expressing cells; stronger effect = lower value; B-score at 10 µM;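 active means single-dose well whose peak fluorescence ratio is a statistical outlier from its plate by either plate-standardised score or position-corrected B-score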
IL1B NFkB pot – enhancers of NFkB p65 translocation in HUVEC – imaging, IL-1B stimulus, high-content imaging, primary screen | HUVEC IL-1B NFkB p65 nuclear translocation imaging | activation, % at 2 µM | hit rate 0.3% among 94,000 | AID 819, 2007;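 active means activation above 40%, about the mean plus 3 SD, also judged a hit on visual image review; inconclusive means activation above 40% but not a hit on visual review; inactive means activation not above 40% and no visual hit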;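 further: percent activation is computed from the nuclear over cytoplasmic p65 intensity ratio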
IL1B cytotox – cytotoxicity in IL-1B stimulated HUVEC, primary screen, cytotoxicity control for IL-1B NFkB translocation project, imaging, Hoechst nuclear count, IL-1B stimulus | hit rate 0.41% among 94,000 | cell count reduction, % at 2 µM | HUVEC cell count loss;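 active means cell count reduction more than 3 SD above the screen-wide mean, cut at about 70% in these data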
sEH inhibitor – soluble epoxide hydrolase inhibitors, primary screen, biochemical, human sEH; Bifunctional epoxide hydrolase 2 (Homo sapiens), P34913; recombinant human sEH enzymatic activity assay; inhibition, % at 2 µM; hit rate 0.34% among 91,000; AID 707, 2007; in the data active means inhibition above about 80%
Numbers stand for hits; n = inactive; u = inconclusive; x = no result given. Shown are actives, neighbours in structure and some others; about 4.6% of the full set was active somewhere.

SMILES | sEH activator | IL1B NFkB inh | Cav32 inh | IL1B NFkB pot | IL1B cytotox | sEH inhibitor
COC(=O)CSc1nnc(CNC(=O)c2cc(OC)c(OC)c(OC)c2)n1C | n | n | n | n | 78 | n
Cc1cc(N2CCN(c3ccccc3Cl)CC2)n2cc(-c3ccccc3)nc2n1 | n | n | -4.33 | n | n | n
CCN(CC)CC(=O)Nc1c(Br)ccc2c1OCO2 | n | n | n | n | n | n
CCCOC(=O)Nc1nc2ccccc2o1 | n | n | n | n | n | n
Cc1ccc(C2CC(c3cccs3)=NN2C(=O)c2ccc(Br)o2)cc1 (centres undefined) | n | n | -4 | n | n | n
O=C(c1ccc(Cn2c(=O)[nH]c3ccccc3c2=O)cc1)N1CCN(c2ccc(F)cc2)CC1 | n | n | -8.97 | n | n | n
COc1ccc(Cl)cc1NC(=O)CN(c1ccccc1)S(=O)(=O)N(C)C | n | n | -10 | n | n | n
Cn1c(SCc2cnc(-c3ccccc3)s2)nnc1C1COc2ccccc2O1 (centres undefined) | n | n | -4.9 | n | n | n
O=C(OCn1nnc2ccccc2c1=O)c1cn(-c2ccccc2)nc1-c1cccnc1 | n | n | x | 98 | n | n
COc1ccccc1N1CCN(C(=O)c2ccncc2)CC1 | n | n | n | n | n | n
CCOc1ccc(-c2nc(CSCC(=O)NC3CCCc4ccccc43)c(C)o2)cc1 (centres undefined) | n | n | -6.3 | n | n | n
Cc1nnc(NC(=O)c2ccc(S(=O)(=O)N3CCCCCC3)cc2)o1 | n | n | n | n | n | n
CCOc1ccc2nc(SCC(=O)N3CCCc4ccccc43)sc2c1 | n | n | -4.7 | n | n | n
CCOC(=O)C1CCCN(S(=O)(=O)c2cc(OCC(=O)NC3CCCCC3)c(C)cc2Cl)C1 (centres undefined) | n | n | n | n | n | n
O=C(c1sc2ccccc2c1Cl)N(Cc1cccs1)C1CCS(=O)(=O)C1 (centres undefined) | n | n | -7.8 | n | n | n
COc1cc(C(C[N+](=O)[O-])c2c(-c3ccccc3)cc3ccccn23)cc(OC)c1OC (centres undefined) | n | n | x | n | n | n
O=C(NCCCn1ccnc1)C1CC2CCC1C2 (centres undefined) | n | n | n | n | n | n
CC(=O)c1c(C)[nH]c(C(=O)N2CCN(c3cc(Cl)ccc3C)CC2)c1C | n | n | n | n | n | n
COc1cccc(COc2ccc3c(C)c(Cc4ccccc4)c(=O)oc3c2)c1 | n | n | -3.7 | n | n | n
CC[n+]1c(/C=C/C=C/N(C(C)=O)c2ccccc2)sc2ccccc21 | n | 57.4 | -4.58 | n | n | n
Cc1cc(=O)[nH]c(SCC(=O)c2ccccc2)c1C#N | x | x | n | x | x | x
COc1cccc(N2CC(C(=O)NC3CCCCC3)CC2=O)c1 (centres undefined) | x | x | n | x | x | x
Cc1cccc(N(CC(=O)NCCSCc2ccco2)S(=O)(=O)c2ccccc2)c1 | n | n | -4.1 | n | n | n
Cc1ccc(CNc2oc(-c3ccco3)nc2S(=O)(=O)c2ccccc2)cc1 | n | n | -4.7 | n | n | n
O=Cc1cc2ccccc2nc1SCc1ccc(Cl)c(Cl)c1 | n | 34 | n | n | n | n
SMILES | sEH activator | IL1B NFkB inh | Cav32 inh | IL1B NFkB pot | IL1B cytotox | sEH inhibitor
Cc1ccc(N(CC(=O)O)C2SC(=O)NC2=O)cc1 (centres undefined) | n | n | n | n | n | n
O=S(=O)(Nc1nccs1)c1ccc(Cl)cc1 | n | n | -3.4 | n | n | n
COc1ccc2nc(SCC(=O)N3CCCCCC3)c(C#N)cc2c1 | n | n | n | n | n | n
CCOC(=O)N1CCN(CC(O)COCc2ccccc2)CC1 (centres undefined) | n | n | n | n | n | n
Cc1cccc(CSCCNC(=O)c2ccc(N(C)S(=O)(=O)c3ccccc3)cc2)c1 | n | n | -3.9 | n | n | n
CC(C)CCNC(=O)C(c1cccs1)N(CC1CCCO1)C(=O)Cn1nnc2ccccc21 (centres undefined) | n | 99 | n | n | 91 | n
CC(C)CC(c1nnnn1Cc1ccccc1)N1CCC(C(N)=O)CC1 (centres undefined) | n | n | n | 58 | n | n
COc1ccc(/C=C/c2cc(-c3ccc(C)cc3)o[n+]2C)cc1 | n | x | n | x | x | n
C=CCc1c(C)[nH]c2ccc(C)cc2c1=O | n | n | n | n | n | n
CC(=O)n1c2ccccc2c2nc(NC(C)C)sc21 | n | n | n | n | n | n
Cc1ccc(C)c(N(CC(=O)Nc2cc(Cl)ccc2Oc2ccccc2)S(C)(=O)=O)c1 | n | n | x | n | n | n
CCCC(C)NC(=O)c1ccc2[nH]c3c(c2c1)CC(C)CC3 (centres undefined) | n | n | -5 | n | n | n
CCCCN(C)C(=O)C1CCN(CCCc2ccccc2)CC1 | n | n | n | n | n | n
COc1ccccc1-c1nnc(SCC(=O)Nc2nc(-c3ccccc3)cs2)n1C | n | n | -6.6 | n | n | n
CCN(C(=O)COc1cc(=O)n(CC)c2ccccc12)c1cccc(Cl)c1 | n | n | x | n | n | n
COc1ccc2cc(C(=O)OC(C)C)sc(=O)c2c1OC | n | n | n | n | n | n
Cn1c(=O)oc2cc(S(=O)(=O)N3CCCC(C(=O)Nc4nccs4)C3)ccc21 (centres undefined) | x | n | x | 41 | n | x
CC(C)(C)SCCNC(=O)c1ccc(Cl)c(S(=O)(=O)N2CCOCC2)c1 | n | n | n | n | n | 86
N#CN=C1SCCS1 | n | n | -4.45 | n | n | n
CC1CCCC(NC(=O)Cc2ccc(Br)cc2)C1C (centres undefined) | n | n | n | n | n | n
Cc1sc2ncn(CC(=O)OCC(=O)NC(C)(C)C)c(=O)c2c1C | n | n | n | n | n | n
CCOC(=O)c1c(NC(=O)CCc2ccc(CC)o2)sc(C)c1C | n | n | -4.5 | n | n | n
O=S(=O)(NCCOCC(F)(F)F)c1ccc2oc3ccccc3c2c1 | n | n | -4.3 | n | n | n
O=C(O)c1ccccc1C(=O)N1CC=C(c2ccccc2)CC1 | n | n | n | n | n | n
